Laboratory results reported in PubChem BioAssay AID488969 (Vanderbilt High Throughput Screening Facility, 2010).
In all, about 110,000 compounds were measured (“z-score”: median about -0.1, highest 2% from about 2 on). The sample holds the highest values, similar compounds and a random draw of the others, so the mix is not that of the screen. The source made the active and inactive calls.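 The calls were made as follows: active = z-score in the third read window above 3 or below -3; inactive = the rest.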

molecular target: Metabotropic glutamate receptor 8 (Rattus norvegicus) (UniProt P70579); experiment: rat mGluR8 modulators via GIRK flux, primary screen, cell-based, thallium flux, HTS (AID 488969); settings: HEK293 rat mGluR8, GIRK (G protein-gated inwardly rectifying potassium channel) thallium flux, FluoZin2; at 10 µM; stronger effect = higher value; submaximal glutamate (EC20) added with thallium
Sequence (P70579 whole entry, looked up): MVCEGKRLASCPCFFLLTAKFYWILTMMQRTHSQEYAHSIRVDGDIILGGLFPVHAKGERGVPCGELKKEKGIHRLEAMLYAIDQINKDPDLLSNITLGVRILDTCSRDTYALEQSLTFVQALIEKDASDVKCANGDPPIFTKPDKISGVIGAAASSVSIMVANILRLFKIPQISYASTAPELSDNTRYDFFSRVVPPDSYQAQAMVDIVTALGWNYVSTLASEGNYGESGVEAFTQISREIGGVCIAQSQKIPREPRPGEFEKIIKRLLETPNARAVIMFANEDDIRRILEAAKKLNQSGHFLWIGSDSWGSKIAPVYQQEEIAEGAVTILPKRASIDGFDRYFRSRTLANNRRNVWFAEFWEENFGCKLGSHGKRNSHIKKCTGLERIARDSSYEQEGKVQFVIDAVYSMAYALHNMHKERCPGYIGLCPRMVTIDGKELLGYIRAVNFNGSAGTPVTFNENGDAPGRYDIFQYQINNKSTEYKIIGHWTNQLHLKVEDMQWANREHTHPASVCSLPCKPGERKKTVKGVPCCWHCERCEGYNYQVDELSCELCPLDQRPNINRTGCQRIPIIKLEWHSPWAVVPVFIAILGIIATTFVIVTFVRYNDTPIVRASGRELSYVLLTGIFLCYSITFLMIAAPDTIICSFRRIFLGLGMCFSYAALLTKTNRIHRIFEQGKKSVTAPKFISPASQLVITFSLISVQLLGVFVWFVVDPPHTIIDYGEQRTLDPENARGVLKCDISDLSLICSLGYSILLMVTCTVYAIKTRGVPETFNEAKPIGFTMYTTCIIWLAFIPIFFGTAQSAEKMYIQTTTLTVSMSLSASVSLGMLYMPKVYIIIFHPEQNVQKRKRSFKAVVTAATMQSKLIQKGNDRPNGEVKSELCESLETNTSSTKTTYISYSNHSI

| Compound | z-score |
| --- | --- |
| Cn1nnc(NC(=O)c2ccc3ccccc3c2)n1 | -1.31 |
| C=CCn1c(SCC(=O)Nc2sccc2C(N)=O)nc2ccc(Cl)cc2c1=O | 5.23 (active) |
| CC(C)NC(=O)c1ccc2c(=O)n(Cc3ccco3)c(=S)[nH]c2c1 | 0.167 |
| CCCCC1CC(CSc2ncn[nH]2)OC1=O (stereo unspecified) | -0.0735 |
| CC(C)NC(=O)CCCn1c(=S)[nH]c2cc3c(cc2c1=O)OCO3 | 0.566 |
| Cc1ccc(-n2nnnc2-c2ccco2)cc1 | -0.111 |
| O=C(Nc1ccc(N2CCN(C(=O)c3ccco3)CC2)cc1)c1ccc2c(c1)OCO2 | 0.192 |
| CS(=O)(=O)N(CC(=O)NCCSc1ccccc1)c1ccc2c(c1)OCO2 | 1.46 |
| CC1=CC(c2ccccc2)NC(=S)N1 (stereo unspecified) | -0.113 |
| CCOC(=O)c1c(-c2ccccc2)csc1NC(=O)C1CCCO1 (stereo unspecified) | -0.568 |
| CCN(CC)S(=O)(=O)c1cc(NC(=O)Cn2cnc3ccccc3c2=O)ccc1C | 3.32 (active) |
| CCN(CC)CCCNC(=O)c1ccc(Cl)c(S(=O)(=O)Nc2ccccc2OC)c1 | -0.0127 |
| CCOc1ccccc1NC(=O)c1cccc(NC(=O)c2ccco2)c1 | -0.729 |
| c1nnnn1C12CC3CC(CC(C3)C1)C2 | 0.487 |
| CSc1nnc2n(Cc3ccccc3)c(=O)c3c4c(sc3n12)COC(C(C)C)C4 (stereo unspecified) | -0.311 |
| O=C(/C=C/c1ccccc1)c1cc(Br)ccc(=O)c1O | 14 (active) |

| Compound | z-score |
| --- | --- |
| Cc1ccccc1C(=O)NC(C(=O)Nc1nc2c(s1)CCCC2)C(C)C (stereo unspecified) | -0.323 |
| N#Cc1ccccc1CSc1ccc(-c2nc3ccccc3[nH]2)cn1 | -0.154 |
| Cc1ccc(OCC(=O)N2CCc3ccccc32)cc1 | -0.113 |
| CCOC(=O)N1CCN(c2cc(=O)n(C3CCCCC3)c(=O)[nH]2)CC1 | 0.0254 |
| CCN1CCN(C(=O)C(C)N(c2ccc(C)cc2)S(C)(=O)=O)CC1 (stereo unspecified) | 1.05 |
| Cc1ccccc1-c1nc(CN2CCC(C(=O)NCCCN3CCCC3)CC2)c(C)o1 | 2.76 |
| Cc1ccc(/C=N/Nc2nc(Cl)c(Cl)cc2Cl)s1 | 3.84 (active) |
| O=C(NC1CCCCC1)N(Cc1nc2ccccc2c(=O)[nH]1)C1CCCC1 | 0.129 |
| Cc1cc(NC(=O)CSc2nnc(-c3ccco3)o2)no1 | 0.184 |
| CC1CCN(CCCn2c(=S)[nH]c3ccccc3c2=O)CC1 | 0.0115 |
| Cc1ccc(C(=O)N2CCN(c3ccc([N+](=O)[O-])c(N4CCOCC4)c3)CC2)cc1 | -0.394 |
| COC(=O)c1c(NC(=O)c2ccco2)sc2c1CCC2 | -0.464 |
| CC(C#N)Sc1ncnc2sc3c(c12)CCC3 (stereo unspecified) | 0.00954 |
| O=C(CCS(=O)(=O)c1ccc(Cl)cc1)NCCN1C(=O)S/C(=C\c2ccccc2F)C1=O | -0.162 |
| COc1c(Cl)cc(Cl)cc1CNCCNCCO | 0.598 |
